For test [1], the target named is Aryl hydrocarbon receptor (Homo sapiens) (UniProt P35869). Description: qHTS assay to identify small molecule that activate the aryl hydrocarbon receptor (AhR) signaling pathway (AID 743085; active = well fitted curve in the direction sought with a large enough effect in the repeat runs; an effect the other way counts as inactive or inconclusive;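 note: HG2L7.5c1 human HepG2 liver cells with stably integrated DRE-driven firefly reporter; series mostly up to about 70 µM; nearly all actives have a fitted effect of over 15% in size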). The method in brief: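 HepG2 cells (HG2L7.5c1) stably carrying a firefly luciferase reporter driven by 20 dioxin responsive elements were exposed to compound for 24 h at 37C after a 5 h settling period; luminescence rise (ONE-Glo) indicated activation.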
(In general: qHTS replaces the single test concentration by a dilution series.)

The target of test [2] is Acetylcholinesterase (Homo sapiens) (UniProt P22303). Put plainly: Acetylcholinesterase (AChE) small molecule antagonists: colormetric cell-based qHTS assay (AID 1347395). Note: nearly all actives have a fitted effect of over 30% in size. Note: potency is the fitted concentration of half-maximal effect. The method in brief: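 SH-SY5Y cells, plated overnight at 37 C, were exposed to compounds for 30 min at 37 C and 5% CO2. Acetylthiocholine plus DTNB was then added, and thiocholine from endogenous AChE was quantified colorimetrically after 90 min at 37 C.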

Test [3] has the same target. Description: Acetylcholinesterase (AChE) small molecule antagonists: enzyme-based qHTS assay (AID 1347397). Note: nearly all actives have a fitted effect of over 55% in size. Note: potency is the fitted concentration of half-maximal effect. To be noted: Potency: AChE enzyme activity inhibition; outcome: AChE enzyme activity inhibition. The method in brief: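 First, recombinant human AChE (50 mU/mL as dispensed) received test compound or DMSO. Second, plates stood 30 min at room temperature. Third, DTNB and acetylthiocholine were added, followed by 10 min at room temperature and colorimetric detection.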

The target is the same in test [4]. Description: Acetylcholinesterase (AChE) small molecule antagonists: fluorescence cell-based qHTS assay (AID 1347398). Note: nearly all actives have a fitted effect of over 50% in size. To be noted: Potency: AChE activity; outcome: AChE activity. The method in brief:
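Homogeneous quantitative HTS format. SH-SY5Y cells seeded at 2,000 per well settle overnight at 37 C. Compound pretreatment runs 30 min (37 C, 5% CO2); substrate/probe mix then reacts 40 min at RT before reading 490/520 nm.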

Test [5] shares this target. Description: Acetylcholinesterase (AChE) small molecule antagonists: enzyme-based qHTS assay with human liver microsomes (AID 1347399). Note: nearly all actives have a fitted effect of over 60% in size. The settings on record: Potency: qHTS inhibition; outcome: qHTS inhibition. The method in brief:
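Recombinant human AChE (50 mU/mL in the enzyme mix) and human liver microsomes (0.25 mg/mL final) were preincubated with compound and NADPH (0.25 mg/mL final) for 30 min at 37 C. Acetylthiocholine/DTNB was then added; thiocholine was read colorimetrically after 10 min at room temperature.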

Test [6] in a line: qHTS assay for small molecule agonists of the p53 signaling pathway (AID 651631). Note: nearly all actives have a fitted effect of over 15% in size. Note: potency is the fitted concentration of half-maximal effect. The method in brief:
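HCT-116 cells carrying a stable p53 response element–beta-lactamase reporter were plated, rested 5 h at 37 °C, then exposed to compound in DMSO for 16 h at 37 °C; reporter activity was read as FRET substrate fluorescence after 2 h at room temperature.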

In test [7] the target is Glucocorticoid receptor (Homo sapiens) (UniProt P04150). Put plainly: qHTS assay to identify small molecule antagonists of the glucocorticoid receptor (GR) signaling pathway (AID 720692; active = well fitted inhibition curve with a large enough effect in the signal ratio in the repeat runs, not every such curve was filed as active; the % refers to the signal ratio). The method in brief: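 Tox21 10K library screened in concentration-response for blockade of dexamethasone (5 nM final)-induced GRE-bla reporter activity in HeLa cells; 18 h treatment, fluorescence read.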

In another test the target is Aromatase (Homo sapiens) (UniProt P11511). Description: qHTS assay to identify aromatase inhibitors (AID 743083; active = well fitted curve in the direction sought with a large enough effect in the repeat runs; an effect the other way counts as inactive or inconclusive; note: nearly all actives have a fitted effect of over 55% in size; note: potency is the fitted concentration of half-maximal effect; for activity, negative = inhibition: series mostly up to about 70 µM).
Test [8] addresses Peroxisome proliferator-activated receptor delta (Homo sapiens) (UniProt Q03181). Description: qHTS assay to identify small molecule antagonists of the peroxisome proliferator-activated receptor delta (PPARd) signaling pathway (AID 743215; active = well fitted inhibition curve with a large enough effect in the signal ratio in the repeat runs, not every such curve was filed as active; the % refers to the signal ratio;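 note: cells stimulated with agonist L165041 at 300 nM final during compound exposure; series mostly up to about 62 µM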). The method in brief:
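Screen format: qHTS, antagonist mode. HEK293H PPARd-bla cells received compound and 300 nM L165041 (final), 17 h, 37 C. Beta-lactamase detected via FRET substrate fluorescence, 2 h, room temperature.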

Values without a mark were called inactive. Records with an inconclusive call do not appear. The source made the active and inactive calls. Unless noted, calls come from the whole dose curve.
% is set by controls: 0 for no effect and ±100 for the full control effect.

Glucocorticoid receptor (Homo sapiens), sequence (P04150 whole entry, looked up): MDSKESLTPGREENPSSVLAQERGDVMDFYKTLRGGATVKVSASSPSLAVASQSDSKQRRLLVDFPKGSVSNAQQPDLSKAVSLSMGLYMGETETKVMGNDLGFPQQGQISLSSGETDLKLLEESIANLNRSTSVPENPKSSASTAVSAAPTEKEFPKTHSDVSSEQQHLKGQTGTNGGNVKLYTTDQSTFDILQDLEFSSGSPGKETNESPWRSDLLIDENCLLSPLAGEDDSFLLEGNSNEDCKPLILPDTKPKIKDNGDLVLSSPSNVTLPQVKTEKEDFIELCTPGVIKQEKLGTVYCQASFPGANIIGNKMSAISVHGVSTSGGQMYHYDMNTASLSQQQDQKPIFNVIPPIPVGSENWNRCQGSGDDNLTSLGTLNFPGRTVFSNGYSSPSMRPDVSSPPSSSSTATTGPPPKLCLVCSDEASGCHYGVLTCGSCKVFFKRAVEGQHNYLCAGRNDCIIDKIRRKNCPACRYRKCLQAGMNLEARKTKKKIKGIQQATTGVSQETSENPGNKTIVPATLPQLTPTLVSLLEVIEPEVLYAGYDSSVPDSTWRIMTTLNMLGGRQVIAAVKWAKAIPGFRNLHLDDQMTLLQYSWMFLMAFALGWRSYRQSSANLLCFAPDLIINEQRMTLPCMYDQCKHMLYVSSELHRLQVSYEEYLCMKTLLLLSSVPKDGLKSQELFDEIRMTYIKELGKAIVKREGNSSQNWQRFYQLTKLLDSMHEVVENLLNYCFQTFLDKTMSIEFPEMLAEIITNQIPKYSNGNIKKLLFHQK
Acetylcholinesterase (Homo sapiens), sequence (P22303 whole entry, looked up): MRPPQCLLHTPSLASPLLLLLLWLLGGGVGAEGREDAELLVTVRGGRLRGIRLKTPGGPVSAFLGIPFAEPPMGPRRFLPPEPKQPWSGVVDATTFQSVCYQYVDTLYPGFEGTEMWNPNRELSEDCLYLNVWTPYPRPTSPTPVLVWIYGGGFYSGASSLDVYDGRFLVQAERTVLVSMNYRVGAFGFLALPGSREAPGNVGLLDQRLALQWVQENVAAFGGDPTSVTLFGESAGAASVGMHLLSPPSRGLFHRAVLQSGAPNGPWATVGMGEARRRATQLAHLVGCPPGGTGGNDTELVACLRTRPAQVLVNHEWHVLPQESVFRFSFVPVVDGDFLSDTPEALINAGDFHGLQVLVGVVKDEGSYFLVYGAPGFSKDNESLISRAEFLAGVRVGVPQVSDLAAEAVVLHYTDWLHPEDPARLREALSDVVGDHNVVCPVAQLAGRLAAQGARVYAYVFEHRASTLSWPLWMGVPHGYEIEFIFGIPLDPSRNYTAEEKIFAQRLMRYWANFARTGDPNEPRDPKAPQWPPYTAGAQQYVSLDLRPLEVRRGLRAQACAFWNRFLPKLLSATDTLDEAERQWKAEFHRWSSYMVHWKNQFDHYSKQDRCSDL
Aryl hydrocarbon receptor (Homo sapiens), sequence (P35869 whole entry, looked up): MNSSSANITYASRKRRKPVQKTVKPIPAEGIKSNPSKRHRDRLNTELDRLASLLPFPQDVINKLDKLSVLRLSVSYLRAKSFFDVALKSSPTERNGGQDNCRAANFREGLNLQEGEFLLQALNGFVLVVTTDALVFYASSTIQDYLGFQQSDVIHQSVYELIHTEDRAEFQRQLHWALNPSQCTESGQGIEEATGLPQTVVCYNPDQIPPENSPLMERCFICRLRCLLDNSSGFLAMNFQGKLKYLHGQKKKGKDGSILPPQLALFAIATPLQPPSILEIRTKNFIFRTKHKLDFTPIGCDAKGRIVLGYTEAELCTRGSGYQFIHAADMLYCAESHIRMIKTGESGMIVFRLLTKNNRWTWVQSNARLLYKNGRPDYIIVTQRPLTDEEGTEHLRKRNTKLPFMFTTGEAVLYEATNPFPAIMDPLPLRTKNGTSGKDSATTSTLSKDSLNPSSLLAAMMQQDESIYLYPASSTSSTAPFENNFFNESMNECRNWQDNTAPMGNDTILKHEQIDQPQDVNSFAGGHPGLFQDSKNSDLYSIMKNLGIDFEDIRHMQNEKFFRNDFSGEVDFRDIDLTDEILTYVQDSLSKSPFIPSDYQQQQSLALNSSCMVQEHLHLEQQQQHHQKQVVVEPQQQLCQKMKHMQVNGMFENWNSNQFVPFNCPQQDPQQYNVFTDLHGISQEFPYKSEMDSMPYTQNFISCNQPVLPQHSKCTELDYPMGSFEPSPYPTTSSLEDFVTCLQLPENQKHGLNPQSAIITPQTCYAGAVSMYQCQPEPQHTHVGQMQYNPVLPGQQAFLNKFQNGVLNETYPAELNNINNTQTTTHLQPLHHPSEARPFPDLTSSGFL
Aromatase (Homo sapiens), sequence (P11511 whole entry, looked up): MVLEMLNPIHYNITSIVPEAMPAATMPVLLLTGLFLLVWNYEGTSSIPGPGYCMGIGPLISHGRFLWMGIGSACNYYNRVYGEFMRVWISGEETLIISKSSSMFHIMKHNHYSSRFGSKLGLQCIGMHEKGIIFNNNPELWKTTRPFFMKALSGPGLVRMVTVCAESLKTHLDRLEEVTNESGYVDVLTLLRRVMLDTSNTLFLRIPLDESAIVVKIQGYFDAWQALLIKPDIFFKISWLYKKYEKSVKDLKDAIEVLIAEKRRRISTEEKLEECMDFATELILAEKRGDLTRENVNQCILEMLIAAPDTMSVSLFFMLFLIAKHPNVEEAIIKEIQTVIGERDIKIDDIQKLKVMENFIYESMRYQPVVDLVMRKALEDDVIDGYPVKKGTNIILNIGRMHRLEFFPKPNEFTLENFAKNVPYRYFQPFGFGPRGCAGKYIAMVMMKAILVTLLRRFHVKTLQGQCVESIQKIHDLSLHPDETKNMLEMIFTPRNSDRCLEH
Peroxisome proliferator-activated receptor delta (Homo sapiens), sequence (Q03181 whole entry, looked up): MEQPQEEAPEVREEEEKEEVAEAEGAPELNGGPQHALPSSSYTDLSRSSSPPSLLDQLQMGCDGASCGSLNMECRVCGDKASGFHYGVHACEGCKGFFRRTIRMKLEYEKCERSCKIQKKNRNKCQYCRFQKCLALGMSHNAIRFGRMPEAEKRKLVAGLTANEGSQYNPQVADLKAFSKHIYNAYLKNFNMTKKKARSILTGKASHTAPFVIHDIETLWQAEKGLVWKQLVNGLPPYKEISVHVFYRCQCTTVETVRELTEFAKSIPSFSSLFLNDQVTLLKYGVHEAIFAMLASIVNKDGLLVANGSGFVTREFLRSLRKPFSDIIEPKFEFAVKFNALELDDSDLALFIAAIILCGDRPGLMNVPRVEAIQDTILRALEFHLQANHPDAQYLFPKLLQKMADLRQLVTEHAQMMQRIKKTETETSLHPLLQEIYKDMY

With `Brc1cc(Br)c(Oc2cc(Br)c(Br)cc2Br)cc1Br`, the outcome in test [1] was inactive. Further, the Potency result in test [2], in test [3], in test [4] and in test [5] was “inactive” in each case.
Turning to `OCCN1CCN(CCCN2c3ccccc3Sc3ccc(Cl)cc32)CC1`, the Potency entry in test [2], in test [3] and in test [5] was “inactive” each time.
As for `Nc1ccn(C2CO[C@H](CO)O2)c(=O)n1` (some centres not stated), the Potency entry in test [2], in test [3] and in test [5] was “inactive” each time.
`CC(C)COCC(CN(Cc1ccccc1)c1ccccc1)N1CCCC1` (configuration not stated): the Potency entry in test [2], in [3] and in test [5] was “inactive” throughout.
`C[N+]12CCC(CC1)C(OC(=O)C(O)(c1ccccc1)c1ccccc1)C2` (configuration not stated): the Potency entry (in test [6]; in [7]; with Aromatase (Homo sapiens); in test [2]; in test [3]; in [4]) was “inactive” throughout. In addition, in test [5], the Potency result is “inactive”. Besides, the outcome in test [1] and in test [8] was inactive.
As to `Cc1ccccc1C`, the Potency result in [6], in test [7], in test [2], in [3], in test [4] and in test [5] was “inactive” each time.
As for `Cc1ncc([C@@H](CCCCCCc2ccc3c(n2)NCCC3)CC(=O)O)cn1`, in [2], the Potency is 56.4 µM (active). Besides, the Potency entry in test [3] and in test [5] was “inactive” each time.
As to `COc1ccc(C(=O)Nc2ccccc2)cc1[N+](=O)[O-]`, the Potency in test [2] is 35.9 µM (active). The Potency entry in test [3] and in test [5] was “inactive” in each case.
In the case of `CCCCOc1cc(C(=O)OCCN(CC)CC)ccc1N`, the Potency result in test [2], in test [3] and in test [5] was “inactive” in each case.
`Oc1ccc(C2(c3ccc(O)cc3)CC3CC2C2CCCC32)cc1` (configuration not stated): the Potency entry in [2] and in test [5] was “inactive” in each case. For the same molecule, in test [3], the Potency was 76.5 µM (active).
For the molecule `COC(=O)c1ccc(OC)cc1`, the Potency result in test [2], in [3], in test [4] and in test [5] was “inactive” in each case.
On to `CCN(CC)CCNc1ccc(CO)c2sc3ccccc3c(=O)c12`, for which the Potency result in test [2], in [3] and in test [5] was “inactive” throughout.
Turning to `O=[N+]([O-])C1(Br)COCOC1`, the Potency result in test [2], in test [3] and in test [5] was “inactive” each time.
For the molecule `C[C@@H](CN(C)C)CN1c2ccccc2Sc2ccccc21`, the Potency result in [2], in test [3] and in test [5] was “inactive” each time.
Regarding `c1ccc(-c2ccc(-c3ccccc3)cc2)cc1`, the Potency result with Aromatase (Homo sapiens) was “inactive”. Moreover, in [2], the activity, negative = inhibition is -0.11% [at 23.6 µM]. Moreover, the activity change, negative = inhibition in [3] is 0% [at 23.6 µM]; in test [4] it was 6.58% [at 23.8 µM]; in test [5] it was 0.417% [at 23.6 µM].
On to `CC(CO)(CO)[N+](=O)[O-]`, for which the Potency entry (in test [7]; with Aromatase (Homo sapiens); in [2]; in test [3]; in [4]; in test [5]) was “inactive” each time.
For `O=C(Oc1ccccc1)c1ccccc1C(=O)Oc1ccccc1`, the Potency result (with Aromatase (Homo sapiens); in test [2]; in [3]; in [4]; in [5]) was “inactive” in each case.
For the molecule `Nc1nc2ccccc2n1Cc1ccc(F)cc1`, the Potency result in test [2], in test [3] and in test [5] was “inactive” throughout.
`OCCN1CCN(CC/C=C2/c3ccccc3Sc3ccc(C(F)(F)F)cc32)CC1`: the Potency result in test [2], in test [3] and in [5] was “inactive” each time.
Take `CCCCC/C=C\C=C\C(=O)OCC`: the Potency result in test [2], in [3] and in [5] was “inactive” each time.
Turning to `OCCCc1cccnc1`, the Potency result in test [2], in [3] and in test [5] was “inactive” in each case.
For `Cc1ccc(N)cc1[N+](=O)[O-]`, the Potency result (in test [6]; in the test with Aromatase (Homo sapiens); in test [2]; in test [3]; in test [4]) was “inactive” each time.
On to `Cc1cc(C)c(N)cc1C`, for which the Potency result (with Aromatase (Homo sapiens); in test [2]; in test [3]; in [4]; in test [5]) was “inactive” each time. Also, in test [1], the molecule was called inactive.
Consider `CCCCCCOC(=O)C(C)CC` (configuration not stated), for which the Potency result in [2], in test [3] and in test [5] was “inactive” each time.
Consider `CC(C)(c1cc(Br)c(OCCO)c(Br)c1)c1cc(Br)c(OCCO)c(Br)c1`, for which the Potency (in test [6]; with Aromatase (Homo sapiens)) was 42.3 µM (active) in each case. Besides, the molecule was classed as inactive in test [1]. The Potency result in test [2], in test [3] and in [4] was “inactive” in each case.
On to `Nc1cc(C(F)(F)F)ccc1S`, for which the Potency entry in [2], in test [3] and in test [5] was “inactive” throughout.
Regarding `CCOc1cc(N)c(Cl)cc1C(=O)NCC1CN(Cc2ccc(F)cc2)CCO1` (configuration not stated), the Potency result in test [2], in test [3] and in test [5] was “inactive” each time.
With `CN1CCC(N(Cc2cccs2)c2ccccc2)CC1`, the Potency result in test [7], in test [2], in [3], in test [4] and in [5] was “inactive” in each case. In test [1], the molecule was classed as inactive.
On to `CSc1ccc(C(=O)c2[nH]c(=O)[nH]c2C)cc1`, for which the Potency entry in test [2], in test [3] and in test [5] was “inactive” throughout.
Consider `Cc1ccc(C)c(N)c1`, for which the Potency result in test [6], in test [2], in test [3], in test [4] and in test [5] was “inactive” each time.
Consider `Cc1c(C)c2c(c(C)c1OC(=O)CCC(=O)OCCO)CC[C@@](C)(CCC[C@H](C)CCC[C@H](C)CCCC(C)C)O2`, for which the Potency entry in test [2], in [3] and in [5] was “inactive” in each case.
In the case of `CN(C)CCN1C(=O)c2ccccc2N(C)c2ccccc21`, the Potency result in test [2], in test [3] and in [5] was “inactive” in each case.
On to `C[C@@H]1CN(c2c(F)c(F)c3c(=O)c(C(=O)O)cn(C4CC4)c3c2F)C[C@H](C)N1`, for which, in [2], the activity, negative = inhibition was -2.8% [at 23.6 µM]. For the same molecule, the activity change, negative = inhibition in test [3] was -0.831% [at 23.6 µM]; in test [5], -1.43% [at 23.6 µM].
On to `Cc1nc(-c2ccc(OCC(C)C)c(C#N)c2)sc1C(=O)O`, for which the Potency in test [2] is 27.5 µM (active). The Potency result in test [3] and in test [5] was “inactive” each time.
Turning to `Cc1nc(N)nc(N)c1-c1ccc(Cl)c(Cl)c1`, the Potency entry in test [2], in test [3] and in test [5] was “inactive” in each case.

These data come from PubChem BioAssay (Tox21).
